# IL1B secr inh: qHTS for Inhibitors of Inflammasome Signaling: IL-1-beta AlphaLISA Primary Screen. THP-1 LPS/ATP IL-1B secretion, AlphaLISA, 16 h; stronger effect = lower value. activity change, % at 57.5 µM. 360,000 compounds, 4.7% hits; in the data active = activity change below about -50%; inconclusive = mostly about -30% to -49%
#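 Secreted IL-1B measured by AlphaLISA bead assay after 16 h compound exposure of THP-1 cells; compounds (final up to 57.5 uM) added 1 h before LPS (250 ng/mL) and ATP (1.25 mM) stimulation; lower signal means less secretion.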
# DT40 TDP1 no CPT: qHTS for Inhibitors of human tyrosyl-DNA phosphodiesterase 1 (TDP1): qHTS in cells in absence of CPT; DT40 Tdp1-/- hTDP1 cells, no CPT, ATP luminescence, 48 h; Potency, µM (series often up to 46.2 µM), without a hit: at the top dose activity change, negative = growth inhibition, hits mostly inhibitors; 420,000 compounds, 15% hits; AID 686978, 2013; also: potency is read from the fitted curve at half-maximal effect; nearly all actives have a fitted effect of over 55% in size
#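 Growth of hTDP1-complemented DT40 Tdp1-knockout cells is measured by ATP luminescence after at least 48 hr compound exposure at 37 °C, with DMSO substituting for the 20 nM CPT used in the parallel screen.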
# VP16 counter: VP16 counterscreen qHTS for inhibitors of ROR gamma transcriptional activity; Potency, µM (highest dose often 53.6 µM), without a hit: at the highest dose activity, negative = inhibition, usual class: inhibitors; 310,000 compounds, 3.5% hits; Drosophila S2 Gal4-VP16 UAS-luciferase, luminescence, 20 h;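 also: Gal4-VP16 expression switched on by copper sulfate through the metallothionein promoter; potency is read from the fitted curve at half-maximal effect; nearly all actives have a fitted effect of over 50% in size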
# RORg inh: qHTS for inhibitors of ROR gamma transcriptional activity; 310,000 compounds, 5.4% hits; Nuclear receptor ROR-gamma (Mus musculus), P51450; Potency, µM (highest dose often 53.6 µM), without a hit: top-dose activity change, negative = inhibition, usual class: inhibitors; Drosophila S2 Gal4-RORgamma UAS-luciferase reporter, 20 h; AID 2551, 2010; also: potency is read from the fitted curve at half-maximal effect; nearly all actives have a fitted effect of over 60% in size
# Target sequence (P51450 whole entry, looked up, the tested form may be a part): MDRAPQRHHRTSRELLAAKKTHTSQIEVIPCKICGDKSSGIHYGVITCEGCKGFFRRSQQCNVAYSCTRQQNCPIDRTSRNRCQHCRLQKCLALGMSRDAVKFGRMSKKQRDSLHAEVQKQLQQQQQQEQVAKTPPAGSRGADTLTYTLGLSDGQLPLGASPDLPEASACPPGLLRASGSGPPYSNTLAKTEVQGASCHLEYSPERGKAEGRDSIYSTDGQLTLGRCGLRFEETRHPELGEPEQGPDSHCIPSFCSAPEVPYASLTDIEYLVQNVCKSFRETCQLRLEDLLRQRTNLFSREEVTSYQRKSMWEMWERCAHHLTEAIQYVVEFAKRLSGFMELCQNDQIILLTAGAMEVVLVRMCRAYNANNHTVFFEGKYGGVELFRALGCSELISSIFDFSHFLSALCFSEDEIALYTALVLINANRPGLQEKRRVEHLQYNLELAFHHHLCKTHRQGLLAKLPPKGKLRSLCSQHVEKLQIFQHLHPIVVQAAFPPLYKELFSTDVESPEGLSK
#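 Compounds are pin-transferred onto Drosophila Schneider cells expressing a copper-inducible Gal4–ROR gamma transactivation domain fusion. After 1 hr, copper sulfate is added to 700 uM final; luciferase is read 20 hr later.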
# ELG1 DNA repair: qHTS screen for small molecules that inhibit ELG1-dependent DNA repair in human embryonic kidney (HEK293T) cells expressing luciferase-tagged ELG1; HEK293T ELG1-luciferase reporter, luminescence, 16 h; DNA damage induced by 5-fluorouridine; Potency, µM (doses to about 46.1 µM), for inactives: at the top dose activity change, negative = inhibition, actives largely listed as inhibitors; 330,000 compounds, 2.3% hits; also: potency is read from the fitted curve at half-maximal effect; nearly all actives have a fitted effect of over 55% in size
#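 Step one: seed 2,000 cells per well. Step two: pin-transfer compound or DMSO alongside 5-fluorouridine. Step three: incubate 16 hr, 37 °C, 5% CO2. Step four: add ONE-Glo, wait 30 min, read luminescence.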
# DT40 TDP1 CPT: qHTS for Inhibitors of human tyrosyl-DNA phosphodiesterase 1 (TDP1): qHTS in cells in presence of CPT; chicken DT40 Tdp1-/-;hTDP1 cells + 20 nM CPT, ATP luminescence, 48 h; Potency, µM (doses to about 46.2 µM), without a hit: at the highest dose activity change, negative = growth inhibition, usual class: inhibitors; 420,000 compounds, 12% hits; also: potency is read from the fitted curve at half-maximal effect; nearly all actives have a fitted effect of over 55% in size
#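 Chicken DT40 Tdp1-/- cells complemented with human TDP1, 400 cells/well, exposed to compounds plus 20 nM camptothecin for at least 48 h at 37 C; viability read as ATP content by CellTiter-Glo luminescence.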
# * hit, by the source's call; ? = inconclusive; . = no result shown; ! = repeats disagree; [ ] = remark or other dose. An excerpt weighted towards active compounds, which were near 21% of everything screened. Unless noted, calls follow the shape of the dose curve; as a rule, active = well fitted curve in the direction sought with a large enough effect; inconclusive = small, poorly fitted or top-dose-only effect, or another doubt; inactive = no such curve, though single readings can be large; an effect the other way counts as inactive or inconclusive. % is scaled to controls: 0 for no effect and ±100 for the full control effect.
SMILES,IL1B secr inh,DT40 TDP1 no CPT,VP16 counter,RORg inh,ELG1 DNA repair,DT40 TDP1 CPT
COc1cc(C(=O)N/N=C/C23CC[C@@H](O)CC2(O)CC[C@@H]2[C@@H]3CCC3(C)C(C4=CC(=O)OC4)CCC23O)ccc1O (stereo partly specified),25,-4%,-10%,0%,-14%,0%
OC(Cn1c2ccccc2c2ccccc21)C[n+]1cccc2ccccc21 (stereo unspecified),-68*,16µM*,-3%,23%,-2%,18µM*
C[C@@H]1C[C@@H](O)[C@@]2(O)[C@]13CC(=O)OC[C@]2(C)[C@@](C)(O)C(=O)C3,.,-20%[9.04 µM],-1%,-7%,.,-22%[9.04 µM]
COc1ccc(Cn2c(O)c(/C=N/NC(=O)c3ccccc3O)c(=O)[nH]c2=O)cc1,-23,-1%,?,?,26%,13%
COc1ccc(NC(=O)N2CCCC3(CCN(C(=O)Oc4ccccc4)CC3)C2)cc1,.,-13%,1%,-21%,.,-5%
O=C(Cn1c(=O)nc(-c2ccccc2)c2cc(Cl)ccc21)NCc1ccccc1,.,16µM*,.,.,.,7.3µM*
COc1ccc(-c2nn(CCC#N)cc2C(=O)NCc2ccccc2)cc1,13,27%,-3%,30%,-4%,-19%
CN1C(=O)/C(=C/c2cccn2-c2ccc3ccccc3c2)C(=O)NC1=S,-117*,5.2µM*,-88%,13µM*,?,3.3µM*
O=[N+]([O-])c1cccc(NP(=O)(Oc2ccccc2)Oc2ccccc2)c1,-27,?,-13%,20%,?,?
CCOC(=O)C1C(OC(=O)c2ccccc2)CC2CCC1N2C (stereo unspecified),1,0%,.,.,.,10%
Cc1ncc(CN2CCCC(C(=O)c3ccc(C(C)(C)C)cc3)C2)s1 (stereo unspecified),-29,12µM*,?,?,0%,21µM*
CCN(CC)CCSc1nc2ccccc2c(=O)n1-c1ccc(Cl)cc1,.,21µM*,.,.,.,7.3µM*
O=C1/C(=C\c2ccc([N+](=O)[O-])cc2)N2CCC1CC2,-64*,?,-14%,20%,19%,-14%
O=[N+]([O-])c1ccc2nc(N3CCNCC3)ccc2c1,-53*,21µM*,.,.,.,?
Cc1cccc(C)c1-n1nnnc1C(c1cccs1)N1CCC2(CC1)C(=O)NCN2c1ccccc1 (stereo unspecified),-4,15µM*,.,.,.,15µM*
CC(=O)OC1C2C(OC(=O)Cc3ccccc3)C(C)CC2(OC(C)=O)C(=O)/C(C)=C/C2C(CC[C@@]13CO3)C2(C)C (stereo partly specified),.,-2%,-4%,6%,.,17%
CC(Sc1ncnc2sccc12)C(=O)Nc1ccc(S(=O)(=O)N2CCOCC2)cc1 (stereo unspecified),15,-33%,.,.,.,?
Cc1ccc(-n2c(/C=C/c3ccc4c(c3)OCO4)nc3ccccc3c2=O)cc1,.,.,-9%,12%,18µM*,.
CCOC(=O)C(NC(=O)C(Cc1ccc(N(CCCl)CCCl)cc1)NC(C)=O)C(C)C (stereo unspecified),3,6%,0%,26%,16%,1%
NC[C@H](CC(=O)O)c1ccc(Cl)cc1,.,-4%,-7%,5%,.,?
O=C(O)c1ccccc1-c1c2cc(Br)c(=O)cc-2oc2[c]([Hg])c(O)c(Br)cc12,.,0.58µM*,18µM*!,?,.,1.5µM*

# Assay outcomes from PubChem.
